Methyltransferases = Primary Screen for Target Class Profiling of Small Molecule Inhibitors of Methyltransferases; purified enzyme, MTase-Glo SAH luminescence; active compounds read low; calls only at 40 µM; actives 3.9% (n = 25,000); call rule not given here
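Each enzyme was assayed with SAM and its substrate. SAH formation detected by MTase-Glo luminescence; single-point 40 uM screen[…].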
The depositor's hits bear a star; i = inactive; + = active, no number; ! = a repeat was not active. This excerpt belongs to a sample that is enriched for hits. % is scaled to controls: 0 for no effect and ±100 for the full control effect.

SMILES	Methyltransferases
CC(=O)NC1CC(=O)C23C(=O)NC(Cc4c[nH]c5ccccc45)C2C(C)=C(C)C(O)C3/C=C/CC(C)/C=C(/C)C(O)C1O (stereo unspecified)	i
COc1ccc(/C=C/C(=O)O[C@@H]2[C@@H](O)[C@@H](O)[C@H](O[C@H]3[C@@H]4C=CO[C@@H](O[C@@H]5O[C@H](CO)[C@@H](O)[C@H](O)[C@H]5O)[C@@H]4[C@@]4(CO)O[C@@H]34)O[C@H]2C)cc1	i
Cc1cc(C(=O)N[C@H]2[C@H](O)[C@H](O)C[C@@H]2c2ccc(N3CCOCC3)nc2)n(C)n1	i
CC(C)C[C@@H](NC(=O)[C@@H]1C[C@@H](NC(=O)c2cnccn2)CCN1C(=O)COCC(=O)O)C(N)=O	i
O=C(CCCc1nnc2n3nc(-c4ccccc4)nc3c3ccccc3n12)NCCN1CCCC1	+
Cn1ncc2c(C(=O)N3CCC(C#N)CC3)cc(-c3cc(Cl)cc(Cl)c3)nc21	i
Cn1c(=O)c2ccc(C(=O)NC3CCCC3)cc2n2c(=O)n(CC(=O)Nc3cccc(Cl)c3)nc12	i
O=C(N[C@@H]1CN(C(=O)c2ccccn2)CC[C@@H]1CO)C1CC1	i
CCOc1ccc(CCN2C(=O)c3cc4ccccc4n3CC2(C)C(=O)NCc2ccccc2OC)cc1 (stereo unspecified)	i
CNC(=O)[C@H]1C[C@]2(CCCCNC2=O)N(C(=O)c2cccc(C#N)c2)[C@H]1c1ccco1	i
CNCCC(Oc1ccccc1OC)c1ccccc1 (stereo unspecified)	i
COc1ccccc1CN1CCC(N2CC3CCCN3C2=O)CC1 (stereo unspecified)	i
COc1ccc(N(C)c2nc(C)nc3ccccc23)cc1	i
OC[C@H]1O[C@@H](OCCc2ccc(O)cc2)[C@H](O)[C@@H](O)[C@@H]1O	i
O=C(Nc1cccc(F)c1)N1CCn2cccc2C1Cc1ccccc1 (stereo unspecified)	i
CC1CCCCC1NC(=O)C1(C)Cn2c(cc3occc32)C(=O)N1Cc1ccccc1 (stereo unspecified)	i
COc1ccc2cc3n(c2c1)CC(C)(C(=O)NC1CCCCC1)N(Cc1ccc(C)cc1)C3=O (stereo unspecified)	i
CCCn1c(=O)c2ccc(C(=O)NC(C)C)cc2n2c(=O)n(CC(=O)c3cc(C)ccc3C)nc12	i
CCC(C)C1NC(=O)C(Cc2ccccc2)NC(=O)C(CCCCCC(=O)C(O)CO)NC(=O)C2CCCCN2C1=O (stereo unspecified)	i
NS(=O)(=O)c1ccc(-n2nc(C(F)(F)F)cc2-c2ccc(Cl)cc2)cc1	i
CC(C)=C1CC2C(CCC2(C)O)C(C)(O)CC1=O (stereo unspecified)	+
Cc1cc(C)n(CCc2c(-c3ccccc3)ncn2C(C)CCCC(C)(C)O)n1 (stereo unspecified)	i
CC(=O)OC/C(=C/C(=O)O)CC[C@@H]1C(C=O)=CC[C@@H]2C(C)(C)CCC[C@@]12C	+
CCc1ccc(N2C(=O)c3cc4sccc4n3CC2(C)C(=O)NC2CCCC(C)C2C)cc1 (stereo unspecified)	i
C/C=C/c1ccc2oc(-c3ccc(O)c(OC)c3)c(C)c2c1	i
SMILES	Methyltransferases
CC1C(OC(=O)c2ccccc2)C(O)C2C(C(=O)O)=COC(OC3OC(CO)C(O)C(O)C3O)C12 (stereo unspecified)	i
Cc1ccccc1CN1C(=O)c2cc3occc3n2CC1(C)C(=O)NC1CCCCCC1 (stereo unspecified)	i
Cc1noc(C)c1S(=O)(=O)N1CC(n2cnnc2C2CCCO2)C1 (stereo unspecified)	i
COc1cc2c(cc1CN1CCC3(CCCNC3)C1)OCCCO2 (stereo unspecified)	i
COCCCN1C(=O)CSc2c(c(C)nn2-c2ccccc2)C1C(=O)NCc1ccccc1OC (stereo unspecified)	i
COc1cc2c(NC3CCN(CC4CCCCC4)CC3)nc(N3CCCN(C(C)C)CC3)nc2cc1OCCCN1CCCCC1	+!
O=c1[nH]c(-c2ccc(C(F)(F)F)cc2)nc2c1CSCC2	i
Cc1ccc(-c2[nH]ncc2CN2CC[C@@](C)(O)[C@H](N3CCCC3)C2)cc1	i
C=C1C(=O)OC2CC(C)C(CCC(C)O)=CCC12 (stereo unspecified)	+
OC1COC(OCC2OC(OCCc3ccccc3)C(O)C(O)C2O)C(O)C1O (stereo unspecified)	+
N#Cc1cccnc1-c1cccc(C(=O)NCCNC(=O)c2ccccc2)c1	i
Cn1c(CNc2ccc(C(=N)N)cc2)nc2cc(C(=O)N(CCC(=O)O)c3ccccn3)ccc21	+
CN1C(=O)c2ccccc2NC(=O)[C@]12O[C@@H]2c1cccc(O)c1	i
Cc1ccc(N2C(=O)c3cc(C4CC4)nn3CC2(C)C(=O)NC2CCCCCC2)cc1Cl (stereo unspecified)	i
O=C(O)CCc1ccc(NCc2cccc(Oc3ccccc3)c2)cc1	i
Cc1cc(C)c2c(N3CCCC(OCc4cccnc4)C3)ncnc2n1 (stereo unspecified)	i
CCNS(=O)(=O)c1ccc(Cl)c(-c2nnc(-c3ccccc3)o2)c1	i
NC(=O)c1cccc2[nH]c(-c3ccc(C4CCCN4)cc3F)nc12 (stereo unspecified)	+
COC(C)(C)CCn1nc(Nc2c(C)cccc2C)c2cnc(Nc3ccc(OCCN4CCCC4)c(F)c3)nc21	+
O=C(NC(Cc1c[nH]c2ccccc12)c1nc2ccccc2[nH]1)c1ccccc1 (stereo unspecified)	i
C=C1C(=O)OC2C1C(O)CC1(C)C(O)CCC(C=O)C21 (stereo unspecified)	i
CCc1ccc(C(=O)NC(Cc2c[nH]c3ccccc23)C(=O)OCC(=O)c2ccc(C)cc2)cc1 (stereo unspecified)	i
N#C/C(=C\c1ccc(O)c(O)c1)C(=O)NCCCNC(=O)/C(C#N)=C/c1ccc(O)c(O)c1	+!
O=C(C1CCCC1)N1CCCC(C(=O)N2CCC(c3nc4ccncc4[nH]3)C2)C1 (stereo unspecified)	i
COCCCN1C(=O)c2nc3ccccc3n2CC1(C)C(=O)NC1CCCC(C)C1C (stereo unspecified)	i
SMILES	Methyltransferases
c1ccc(CN2CCC[C@H]2c2nc(-c3ccc(N4CCOCC4)nc3)no2)cc1	i
Cc1cccc(Cn2nc3n(C(C)C)c(=O)c4ccc(C(=O)NC5CCCC5)cc4n3c2=O)c1	i
CCn1cc(CN(C)Cc2ccccc2)ccc1=O	i
C=Cc1ccc(Cn2nc3n(CCC(C)C)c(=O)c4ccc(C(=O)NCC(C)C)cc4n3c2=O)cc1	i
CNC(=O)c1cc[nH]c1C1CCCN(C(=O)Cc2ccsc2)C1 (stereo unspecified)	i
COc1ccc(S(=O)(=O)NCC(c2ccco2)N2CCN(c3ccccc3)CC2)cc1 (stereo unspecified)	i
O=C(NCCc1c[nH]c2ccc(Cl)cc12)c1ccc(CN2C(=O)CCn3nccc32)cc1	i
COCCOc1ccnc(-c2noc([C@@H]3CCCN3Cc3ccncc3)n2)c1	i
COc1cc2c(cc1OC)CN(CCc1ccc(NC(=O)c3cccc4c(=O)c5cccc(OC)c5[nH]c34)cc1)CC2	+
CCN(CC)CCCNC(=O)CCc1nnc2n(Cc3ccc(Cl)cc3)c(=O)c3ccccc3n12	+
CCN1CCN(Cc2ccc(C(=O)Nc3ccc(C)c(Oc4ccc5c(c4)CC(=O)N5)c3)cc2C(F)(F)F)CC1	i

High-throughput results as filed in PubChem.
